# Hits are enriched below; roughly 2.4% of the tested compounds scored in any of these assays.
# D2 ag-1: agonists of human D2 dopamine receptor. P14416. HEK293 T-REx D2 cells, calcium flux agonist mode. activation, % at 2 µM. 340,000 tested, 0.53% active. AID 485358;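 active = activation over 3 SD above normal in the single-dose calcium agonist read, cut at about 30% in these data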; note: 0% is about no effect
# Target sequence (P14416 whole entry, looked up): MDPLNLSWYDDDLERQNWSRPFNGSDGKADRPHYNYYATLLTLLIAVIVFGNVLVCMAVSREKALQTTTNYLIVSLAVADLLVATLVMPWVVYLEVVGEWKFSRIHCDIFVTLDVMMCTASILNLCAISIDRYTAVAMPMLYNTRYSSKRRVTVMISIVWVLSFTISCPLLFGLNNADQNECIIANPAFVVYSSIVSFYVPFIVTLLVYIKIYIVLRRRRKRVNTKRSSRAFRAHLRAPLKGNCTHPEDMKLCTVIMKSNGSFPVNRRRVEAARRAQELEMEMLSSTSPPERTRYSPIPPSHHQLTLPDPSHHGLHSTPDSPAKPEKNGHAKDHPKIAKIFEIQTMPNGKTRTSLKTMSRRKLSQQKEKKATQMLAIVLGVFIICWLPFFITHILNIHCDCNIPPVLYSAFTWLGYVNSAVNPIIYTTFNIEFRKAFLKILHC
#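 Calcium-flux readout, 1 cycle/sec over 180 s following compound pin transfer, in inducible HEK293 Trex D2 cells (force-coupled); dopamine controls included. Positive calcium responses during this window marked compounds as potential agonists.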
# D2 PAM-1: positive allosteric modulators of human D2 dopamine receptor | DiscoveRx D2 beta-arrestin cells, luminescence, 90 min; 100% = 57 uM dopamine signal | potentiation, % (test concentration not listed) | 360,000 tested, 0.23% active | AID 624464; in the data active = potentiation above about 50%; inconclusive = mostly about 30% to 49%
#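 PathHunter beta-arrestin assay in DiscoveRx D2 cells. Compounds were added with an EC20 of dopamine (50 nM final) for 90 min at 37 deg C. Luminescence was read 1 h after detection reagent, with 57 uM dopamine as the EC100 control.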
# D2 antagonist: antagonizes the human D2 dopamine receptor | P14416 | HEK293 TREx D2 cells, calcium flux, dopamine EC80 | inhibition, % at 10 µM | 340,000 tested, 2% active | AID 485344; in the data active = inhibition above about 30%; inactive = below that, where a call was filed; note: 0% is about no effect
#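 Antagonism is scored as inhibition of an EC80 dopamine-evoked calcium signal in a force-coupled, tetracycline-inducible HEK293 T-REx D2 line, with compound present 180 s before agonist.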
# D2 ag-2: human D2 receptor agonism in beta-arrestin assay; P14416; DiscoveRx PathHunter D2 beta-arrestin, luminescence, 90 min; 100% = 57 uM dopamine signal; activation, % (no concentration beside the values); 360,000 tested, 0.084% active; in the data active = activation above about 40%; inconclusive = between about 15% and that limit
#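 Agonist mode: compounds alone added to overnight-plated D2 PathHunter cells for 90 min at 37 C, with 57 uM final dopamine (EC100) defining full response. Beta-arrestin recruitment detected by chemiluminescent reagent, read after 1 h at ambient temperature.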
# D2 PAM-2: positive allosteric modulators of human D2 dopamine receptor. P14416. HEK293 T-REx D2, calcium flux, EC20 dopamine potentiation. potentiation, % at 10 µM. 340,000 tested, 0.34% active. AID 485347;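 active = potentiation over 3 SD above the plate norm, cut at about 30% in these data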; note: 0% is about no effect
#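 Cells plated with tetracycline inducer and held overnight at 30 C; calcium dye loaded 30–90 min at room temperature; baseline taken, compound added and read 180 s; EC20 dopamine then added and read 180 s.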
# Numbers without * were called inactive; ? = inconclusive; . = no result shown; ! = not active in a repeat.
SMILES,D2 ag-1,D2 PAM-1,D2 antagonist,D2 ag-2,D2 PAM-2
CC(C)OCc1cc(CN2CCN(c3cccc(C(F)(F)F)c3)CC2)c(O)c2ncccc12,-1.0,.,.,.,7.6
Cc1ccccc1-n1nc(CO)c(C(=O)NCC(c2ccccc2)c2ccccc2)n1,0.8,.,.,.,.
O=C(c1cc2nc(-c3cccs3)cc(C(F)(F)F)n2n1)N1CCCc2ccccc21,0.1,-18.3,31.2*,-2.1,-3.0
CC(NC(=O)[C@H](C)NC(=O)c1ccco1)c1ccc(S(N)(=O)=O)cc1 (stereo not given in full),1.3,-2.7,14.2,-5.1,-10.4
COc1ccc(C/C(N)=N/OC(=O)C(c2ccccc2)c2ccccc2)cc1OC,1.0,50.1*,-16.6,7.4,-0.4
COc1ccc(C(CNC(=S)NCc2ccccc2)N2CCCC2)cc1 (stereo not given),0.4,-17.1,40.5*,-5.0,-17.5
COc1ccc(-c2nnc(SCC(=O)Nc3cccc(C(F)(F)F)c3)s2)cc1,1.6,.,.,.,5.8
N/C(Cc1ccc(Cl)c(Cl)c1)=N\OC(=O)c1ccc(Br)o1,1.0,60.1*,1.5,?,-10.7
CN(n1cnc2ccccc2c1=O)S(C)(=O)=O,.,-3.9,.,-1.0,.
CCN1c2ccccc2-n2cccc2C12CCN(C(=O)Nc1ccccc1Br)CC2,-0.4,.,.,.,-6.8
COc1cc(Cl)c(C)cc1NC(=O)CN1c2ccccc2S(=O)(=O)c2ccccc21,0.7,.,.,.,3.0
Cc1ccc2c(c1)N(C(=O)N1CCC(C(=O)NCc3ccccc3C)CC1)CC(C)O2 (stereo not given),-1.4,.,.,.,5.5
CC1CCCN(c2cc(N(C)CCO)c([N+](=O)[O-])c3nonc23)C1 (stereo not given),-0.3,-5.1,-7.2,-2.2,40.1*
COc1ccc(CC(=O)NCC2CCCN(Cc3cccc(C(F)(F)F)c3)C2)cc1 (stereo not given),2.2,-31.1,-15.2,-3.2,0.6
CCc1ccc(NC(=O)C2CCN(S(=O)(=O)c3ccc4c(c3)NC(=O)CO4)CC2)cc1,-1.5,-17.4,9.8,1.2,3.7
CCN1CCN(C(c2ccc(OC)cc2)c2c(O)cc(C)n(Cc3ccco3)c2=O)CC1 (stereo not given),0.0,.,.,.,.
COCCCn1c(=O)c2sccc2n2c(CCCC(=O)Nc3cccc(C(F)(F)F)c3)nnc12,0.4,.,.,.,1.8
CC(C)(C)C1(c2ccccc2)NC(=O)N(CC(=O)N2CCOCC2)C1=O (stereo not given),0.4,9.8,43.8*,1.9,-17.4
CCS(=O)(=O)Nc1cccc(C2=NN(S(=O)(=O)c3ccc(F)cc3)C(c3cccs3)C2)c1 (stereo not given),4.0,-6.5,4.3,-1.5,-1.3
Cc1ccccc1CNC(=O)c1cccc(NC(=O)N2CCSc3ncccc32)c1,-0.3,.,.,.,-0.4
CN(C)CCCN1c2ccccc2Sc2ccc3ccccc3c21,.,-28.0,.,-0.8,.
O=C(NCc1ccccc1Cl)NCc1noc2ccccc12,-0.1,.,.,.,-12.2
O=C(CN1C(=O)CCC1=O)NCC12CC3CC(CC(C3)C1)C2,-1.8,-7.8,-8.9,-4.0,38.5*
Nc1c(-c2ccccc2)cnn1-c1cccc(Cl)c1,0.7,-1.7,-5.2,5.6,5.8
Cc1ccc(OCCCCN2CCc3ccccc3C2)c(C)c1,1.2,-8.0,75.9*,-0.4,-24.7
SMILES,D2 ag-1,D2 PAM-1,D2 antagonist,D2 ag-2,D2 PAM-2
O=C(CCn1c(=O)c2cccn2c2ccccc21)Nc1ccc(F)cc1,1.4,-21.7,61.4*,-3.6,4.7
CC(NC(=O)CN1C(=O)c2ccccc2C1=O)c1ccccc1 (stereo not given),.,-7.9,.,-2.5,.
CN1CCN(C(=O)CCN2C(=O)/C(=C/c3cccc(Br)c3)SC2=S)CC1,0.5,-7.9,31.0*,-2.7,3.1
CCN1CCCC1CNC(=O)c1ccc(N2CCOCC2)c(NS(=O)(=O)c2ccc(OC)cc2)c1 (stereo not given),-0.1,-17.3,32.8*,-0.8,-13.4
CC(C)(C)c1ccccc1OCCCCCNCCO,0.7,-16.1,50.4*,-4.7,-30.2
CNC(=S)NC1CC2CCC(C1)N2Cc1ccccc1 (stereo not given),0.9,-27.4,63.6*,-2.1,-25.6
O=C(NCCc1cccc(F)c1)C1CCC(=O)N(C2CCCCCC2)C1 (stereo not given),0.2,-3.6,33.6*,5.1,-3.6
CCOC(=O)C1=C(c2ccccc2)NC(SCC(=O)Nc2ccc(C)cc2)=C(C#N)C1c1ccco1 (stereo not given),0.8,-7.3,54.9*,0.4,13.5
CCOC(=O)c1cc2c(=O)n3ccccc3nc2n(Cc2ccco2)c1=NC(=O)c1c(F)cccc1Cl,.,.,.,.,-2.9
O=C(NCCN1CCN(c2ccccc2)CC1)c1cccn2c(=O)c3ccccc3nc12,6.3,-26.7,18.0,-3.8,7.0
O=C1OC2(c3ccccc31)c1cc(I)c(O)c(I)c1Oc1c2cc(I)c(O)c1I,104.9*,.,53.3*,.,-16.9
CCNC(=O)c1nn(-c2ccccc2C)nc1CO,-0.1,.,.,.,2.6
CCOc1ccc(S(=O)(=O)NCc2ccc3c(c2)CCN3C(=O)c2ccc(C)cc2)cc1,.,.,.,.,-6.1
Cc1cc2nc(N)sc2cc1C,-1.1,-7.8,34.2*,-0.1,8.8
O=C1C2CCCCN2C(=O)N1CCCCN1CCN(c2cccc(Br)c2)CC1 (stereo not given),40.0*,-0.5,86.6*,-1.1,-26.4
COCCCC/C(=N\OCCN)c1ccc(C(F)(F)F)cc1,1.0,-13.0,53.9*!,-0.4,1.9
O=C(Cn1cc(S(=O)(=O)Cc2ccccc2Cl)c2ccccc21)Nc1ccc(F)cc1F,1.5,.,.,.,0.9
COC(=O)Nc1cc([N+](=O)[O-])ccc1OC,1.6,-5.6,-5.6,-0.7,10.2
CC(=O)c1ccc(NC(=O)c2nn(C)c3c2COc2ccccc2-3)cc1,0.5,.,.,.,5.0
Nc1ccc2oc(-c3ccccn3)nc2c1,0.1,0.0,-2.5,-3.5,50.0*
CCNc1nc(OC)nc(Oc2ccc(=O)n(-c3ccccc3)n2)n1,1.2,-7.4,-6.4,-1.3,38.2*
COc1ccc(CNC(=O)c2oc3c(c2C)-c2nn(Cc4ccc(Cl)cc4)cc2CC3)cc1,-0.4,.,.,.,-6.9
COc1cc(-c2cc(C(=O)Nc3c(Cl)cc(Cl)cc3Cl)c3ccccc3n2)cc(OC)c1OC,0.2,-14.3,5.1,-5.1,7.3
N#C/C(=C\c1ccc(N2CCCCC2)o1)C(=O)Nc1cccc(Br)c1,95.3*,-13.3,12.8,-4.0,-6.1
CC(C)(C)c1ccc(-c2cn(-c3ccc(Br)cc3)c3[n+]2CCCS3)cc1,0.9,-9.8,41.8*,-1.1,-13.1
O=C(c1cc2ccccc2[nH]1)N(Cc1cccnc1)CC1CCCN(C2CCCCC2)C1 (stereo not given),0.5,-26.4,38.8*,0.1,-12.4

# Screening results deposited in PubChem BioAssay by National Center for Advancing Translational Sciences (NCATS).
